# Data taken from PubChem BioAssay (NCATS).
# “And” between values parts separate entries of the source, which are not always exact repeats. Identical values can stand only once. Results filed as inconclusive are left out. Where a call stands in place of a potency, no number is given. Values without a mark were called inactive. The source made the active and inactive calls. The call rests on the fitted dose curve; in most records, active means well fitted curve in the direction sought with a large enough effect; inconclusive means small, poorly fitted or top-dose-only effect, or another doubt; inactive means no such curve, though single readings can be large; an effect the other way counts as inactive or inconclusive. Numbered stars: 1 amine (or outer) side, 2 acyl side, 3 side chain; on linkers, the order of the positions; unused ones are H or OH. Bridge positions count the residues as written; N and C are the ends. Square brackets hold non-standard residues; d marks the D form. Peptide text beside a SMILES is read from it. I, II: the chains in the order shown. Actinocin(9to1) = Cc1c2oc3c(C)ccc(C(=O)[*:1])c3nc-2c(C(=O)[*:2])c(N)c1=O; NMeV = CN[C@H](C(=O)O)C(C)C; Sar = CNCC(=O)O
# Tests used:
# MCC-13 = test: qHTS assay to identify novel small-molecules to repurpose for Merkel cell carcinoma treatment (AID 1296009); details: MCC and control cell lines, CellTiter-Glo viability, 72 h; series mostly up to 46 µM; further: nearly all actives have a fitted effect of over 60% in size
# In short: (§1)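 After compound transfer in DMSO, plates were kept 72 hr at 37 degree celsius. Luminescent ATP signal from CellTiter-Glo served as viability measure, normalized against DMSO and no-cell controls.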
# MCC-26 = test: as above; details: MCC and control cell lines, CellTiter-Glo viability, 72 h; series mostly up to 46 µM
# In short: as §1
# MKL-1 = test: as above; details: MCC and control cell lines, CellTiter-Glo viability, 72 h; series mostly up to 46 µM
# In short: as §1
# MKL-2 = test: as above; details: MCC and control cell lines, CellTiter-Glo viability, 72 h; series mostly up to 46 µM
# In short: as §1
# UISO = test: as above; details: MCC and control cell lines, CellTiter-Glo viability, 72 h; series mostly up to 46 µM
# In short: as §1
# WaGa = test: as above; details: MCC and control cell lines, CellTiter-Glo viability, 72 h; series mostly up to 46 µM
# In short: as §1
# C33A = test: Primary qHTS to identify gynecologic anti-cancer compounds using libraries of approved drugs and bioactive compounds (AID 1345084); details: Gynecologic cancer cell panel viability, ATPlite luminescence, 48 h; series mostly up to 57.5 µM; further: nearly all actives have a fitted effect of over 55% in size
# In short: (§2)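 Five-point cytotoxicity, 48 h drug exposure at 37 C, 5% CO2, on cells seeded 16 h beforehand. ATP content read by ATPlite luminescence.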
# CAOV3 = test: as above; details: Gynecologic cancer cell panel viability, ATPlite luminescence, 48 h; series mostly up to 57.5 µM
# In short: as §2
# CASKI = test: as above; details: Gynecologic cancer cell panel viability, ATPlite luminescence, 48 h; series mostly up to 57.5 µM
# In short: as §2
# Es-2 = test: as above; details: Gynecologic cancer cell panel viability, ATPlite luminescence, 48 h; series mostly up to 57.5 µM
# In short: as §2
# HeLa = test: as above; details: Gynecologic cancer cell panel viability, ATPlite luminescence, 48 h; series mostly up to 57.5 µM
# In short: as §2
# Hek293T = test: as above; details: Gynecologic cancer cell panel viability, ATPlite luminescence, 48 h, control line for the selectivity index; series mostly up to 57.5 µM
# In short: as §2
# JEG-3 = test: as above; details: Gynecologic cancer cell panel viability, ATPlite luminescence, 48 h; series mostly up to 57.5 µM
# In short: as §2
# PA-1 = test: as above; details: Gynecologic cancer cell panel viability, ATPlite luminescence, 48 h; series mostly up to 57.5 µM
# In short: as §2
# SKOV3 = test: as above; details: Gynecologic cancer cell panel viability, ATPlite luminescence, 48 h; series mostly up to 57.5 µM
# In short: as §2
# OV90 = test: as above; details: Gynecologic cancer cell panel viability, ATPlite luminescence, 48 h; series mostly up to 57.5 µM
# In short: as §2
# NIH3T3 = test: qHTS assay to identify novel small-molecules to repurpose for Merkel cell carcinoma treatment (AID 1296009); details: MCC and control cell lines, CellTiter-Glo viability, 72 h; at 44.8 µM (top of the series) unless noted; further: nearly all actives have a fitted effect of over 60% in size
# In short: as §1
# Potency means the concentration at half of the fitted maximal effect.
structure (smiles),measurement,setting,value
C#C[C@]1(O)CC[C@H]2[C@@H]3CCC4=CC(=O)CC[C@@H]4[C@H]3CC[C@@]21C,Potency,MCC-13,inactive
same,Potency,MCC-26,inactive
same,Potency,MKL-1,inactive
same,Potency,MKL-2,inactive
same,Potency,UISO,inactive
same,Potency,WaGa,inactive
same,Potency,C33A,inactive
same,Potency,CAOV3,inactive
same,Potency,CASKI,inactive
same,Potency,Es-2,inactive
same,Potency,HeLa,3.55 µM (active)
same,Potency,Hek293T,inactive
same,Potency,JEG-3,inactive
same,Potency,PA-1,17.8 µM (active)
same,Potency,SKOV3,inactive
CCN(CCCc1ccccc1)CCCc1ccccc1,Potency,MCC-13,inactive
same,Potency,MKL-1,inactive
same,Potency,UISO,inactive
same,Potency,WaGa,inactive
same,Potency,C33A,inactive
same,Potency,CASKI,inactive
same,Potency,Es-2,inactive
same,Potency,HeLa,inactive
same,Potency,Hek293T,inactive
same,Potency,JEG-3,inactive
same,Potency,OV90,28.2 µM (active)
same,Potency,PA-1,inactive
same,Potency,SKOV3,inactive
c1ccc(-c2ccc(C(c3ccccc3)n3ccnc3)cc2)cc1 (stereo not given),Potency,MCC-13,inactive
same,Potency,MCC-26,inactive
same,Potency,C33A,inactive
same,Potency,CAOV3,inactive
same,Potency,CASKI,inactive
same,Potency,Es-2,inactive
same,Potency,HeLa,inactive
same,Potency,JEG-3,inactive
same,Potency,OV90,inactive
same,Potency,PA-1,inactive
CC(Cc1cccc(C(F)(F)F)c1)NCCOC(=O)c1ccccc1 (stereo not given),Potency,MCC-13,inactive
same,Potency,MKL-1,inactive
same,Potency,MKL-2,inactive
same,outcome,NIH3T3,inactive
same,Potency,UISO,inactive
same,Potency,WaGa,inactive
same,Potency,C33A,inactive
same,Potency,CAOV3,inactive
same,Potency,CASKI,inactive
same,Potency,Es-2,inactive
same,Potency,HeLa,inactive
same,Potency,Hek293T,inactive
same,Potency,JEG-3,inactive
same,Potency,OV90,inactive
same,Potency,PA-1,inactive
same,Potency,SKOV3,inactive
CC(C)(Oc1ccc(Cl)cc1)C(=O)O,Potency,MCC-13,inactive
same,Potency,MKL-1,inactive
same,Potency,MKL-2,inactive
same,Potency,UISO,inactive
same,Potency,WaGa,inactive
same,Potency,C33A,inactive
same,Potency,CAOV3,inactive
same,Potency,CASKI,inactive
same,Potency,Es-2,inactive
same,Potency,HeLa,inactive
same,Potency,Hek293T,inactive
same,Potency,JEG-3,inactive
same,Potency,OV90,inactive
same,Potency,PA-1,inactive
same,Potency,SKOV3,inactive
"Cc1c2oc3c(C)ccc(C(=O)N[C@@H]4C(=O)N[C@H](C(C)C)C(=O)N5CCC[C@H]5C(=O)N(C)CC(=O)N(C)[C@@H](C(C)C)C(=O)O[C@@H]4C)c3nc-2c(C(=O)N[C@@H]2C(=O)N[C@H](C(C)C)C(=O)N3CCC[C@H]3C(=O)N(C)CC(=O)N(C)[C@@H](C(C)C)C(=O)O[C@@H]2C)c(N)c1=O (I: T[dV]P[Sar][NMeV] / II: T[dV]P[Sar][NMeV]; ester I:1-I:C, II:1-II:C; linker I:N-II:N via Actinocin(9to1))",Potency,MCC-13,0.0335 µM (active)
same,Potency,MCC-26,0.0211 µM (active)
same,Potency,MKL-2,0.0038 µM (active)
same,Potency,UISO,0.0033 µM (active)
C[C@H]1[C@H](NC(=O)/C(=N/OC(C)(C)C(=O)O)c2csc(N)n2)C(=O)N1S(=O)(=O)O (stereo in doubt),Potency,MCC-13,inactive
same,Potency,MCC-26,inactive
same,Potency,MKL-1,inactive
same,Potency,MKL-2,inactive
same,Potency,UISO,inactive
same,Potency,WaGa,inactive
same,Potency,C33A,inactive
same,Potency,CAOV3,inactive
same,Potency,CASKI,inactive
same,Potency,Es-2,inactive
same,Potency,HeLa,inactive
same,Potency,Hek293T,inactive
same,Potency,JEG-3,inactive
same,Potency,OV90,inactive
same,Potency,PA-1,inactive
same,Potency,SKOV3,inactive
c1ccc(OCc2ccc(CCCN3CCOCC3)cc2)cc1,Potency,MCC-13,inactive
same,Potency,MCC-26,inactive
same,Potency,MKL-1,inactive
same,Potency,C33A,inactive
same,Potency,CAOV3,inactive
same,Potency,CASKI,inactive
same,Potency,Es-2,inactive
same,Potency,HeLa,inactive
same,Potency,JEG-3,inactive
same,Potency,PA-1,inactive
same,Potency,SKOV3,inactive
CCOc1ccc2nc3cc(N)ccc3c(N)c2c1,Potency,MCC-26,inactive
same,Potency,MKL-1,5.96 µM (active)
same,Potency,MKL-2,2.99 µM (active)
same,Potency,UISO,8.41 µM (active)
same,Potency,WaGa,2.11 µM (active)
same,Potency,CAOV3,12.6 µM (active)
same,Potency,Es-2,inactive
same,Potency,HeLa,inactive
CN(C(=O)CN(CCO)CC(=O)N(C)C(C)(C)Cc1ccccc1)C(C)(C)Cc1ccccc1,Potency,MCC-26,inactive
same,Potency,MKL-2,16.8 µM (active)
same,Potency,C33A,inactive
same,Potency,CASKI,inactive
same,Potency,Es-2,inactive
same,Potency,HeLa,inactive
same,Potency,Hek293T,inactive
same,Potency,JEG-3,inactive
same,Potency,OV90,inactive
same,Potency,PA-1,inactive
same,Potency,SKOV3,inactive
CN1C(CCl)Nc2cc(Cl)c(S(N)(=O)=O)cc2S1(=O)=O (stereo not given),Potency,C33A,inactive
same,Potency,CAOV3,inactive
same,Potency,CASKI,inactive
same,Potency,Es-2,inactive
same,Potency,HeLa,inactive
same,Potency,Hek293T,inactive
same,Potency,JEG-3,inactive
same,Potency,OV90,inactive
same,Potency,PA-1,inactive
same,Potency,SKOV3,inactive
CC(C)NC[C@@H](O)COc1cccc2ccccc12,Potency,C33A,inactive
same,Potency,CAOV3,inactive
same,Potency,Es-2,inactive
same,Potency,HeLa,inactive
same,Potency,Hek293T,inactive
same,Potency,JEG-3,inactive
same,Potency,OV90,inactive
same,Potency,PA-1,inactive
same,Potency,SKOV3,inactive
CCN1CCCC1=O,Potency,C33A,inactive
same,Potency,CAOV3,inactive
same,Potency,CASKI,inactive
same,Potency,Es-2,inactive
same,Potency,HeLa,inactive
same,Potency,Hek293T,inactive
same,Potency,JEG-3,inactive
same,Potency,OV90,inactive
same,Potency,PA-1,inactive
same,Potency,SKOV3,inactive
C[C@]12CC[C@@H]3c4ccc(O)cc4CC[C@H]3[C@@H]1C[C@@H](O)[C@@H]2O,Potency,C33A,inactive
same,Potency,CAOV3,inactive
same,Potency,CASKI,inactive
same,Potency,Es-2,inactive
same,Potency,HeLa,31.6 µM (active)
same,Potency,Hek293T,inactive
same,Potency,JEG-3,inactive
same,Potency,OV90,inactive
same,Potency,SKOV3,inactive
Nc1ccc(/C=C/c2ccc(N)cc2S(=O)(=O)O)c(S(=O)(=O)O)c1,"activity change, negative = cytotoxicity",C33A,-2.85% [at 0.462 µM]
same,"activity change, negative = cytotoxicity",CAOV3,-5.63% [at 0.462 µM]
same,"activity change, negative = cytotoxicity",CASKI,-23.3% [at 0.462 µM]
same,"activity change, negative = cytotoxicity",Es-2,1.34% [at 0.462 µM]
same,"activity change, negative = cytotoxicity",HeLa,9.69% [at 0.462 µM]
same,"activity change, negative = cytotoxicity",Hek293T,4.03% [at 0.462 µM]
same,"activity change, negative = cytotoxicity",JEG-3,-1.28% [at 0.462 µM]
same,"activity change, negative = cytotoxicity",OV90,2.33% [at 0.462 µM]
same,"activity change, negative = cytotoxicity",PA-1,4.94% [at 0.462 µM]
same,"activity change, negative = cytotoxicity",SKOV3,-10.7% [at 0.462 µM]
Nc1ccn([C@@H]2O[C@H](CO)[C@@H](O)C2(F)F)c(=O)n1,Potency,C33A,inactive
same,Potency,CAOV3,631 nM (active) and 1.12 µM (active)
same,Potency,CASKI,inactive
same,Potency,HeLa,inactive
same,Potency,Hek293T,inactive
same,Potency,JEG-3,inactive
CCN(CC)CCNC(=O)COc1ccc(Cl)cc1,Potency,C33A,inactive
same,Potency,CAOV3,inactive
same,Potency,CASKI,inactive
same,Potency,Es-2,inactive
same,Potency,HeLa,inactive
same,Potency,Hek293T,inactive
same,Potency,JEG-3,inactive
same,Potency,OV90,inactive
same,Potency,PA-1,inactive
same,Potency,SKOV3,inactive
CCCCCCCCCCOCC(O)CN (stereo not given),Potency,MCC-26,inactive
same,Potency,MKL-2,23.7 µM (active)
same,Potency,CAOV3,31.6 µM (active)
same,Potency,HeLa,inactive
same,Potency,Hek293T,inactive
same,Potency,JEG-3,inactive
same,Potency,PA-1,inactive
COc1cc(C(=S)N2CCOCC2)cc(OC)c1OC,Potency,C33A,inactive
same,Potency,CAOV3,inactive
same,Potency,CASKI,inactive
same,Potency,Es-2,inactive
same,Potency,HeLa,inactive
same,Potency,Hek293T,inactive
same,Potency,JEG-3,inactive
same,Potency,OV90,inactive
same,Potency,PA-1,inactive
same,Potency,SKOV3,inactive
